{"source": "PubChem BioAssay (NCI)", "note": "The panel holds about 79,000 compounds, 15% with a hit somewhere; the sample as a whole holds those more often. Unmarked numbers belong to inactive results. Calls of active or inactive are those of the source. No stated cut-off is given here; in the data, active means growth inhibition above about 70%; inactive means the rest."}
{"assay": "NCI Yeast Anticancer Drug Screen. Data for the cln2 rad14 strain (AID 165);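 further: 0% = growth equal to vehicle treated cultures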", "settings": "S. cerevisiae cln2 rad14 strain, at 50.0 µM, active compounds read high", "procedure,_shortened": "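Relative to vehicle controls, growth inhibition of compound-treated cln2 rad14 yeast was recorded.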"}
{"smiles": "C=CCOC(=O)NC(CCC(=O)OC)C(=O)O", "note": "(stereo not given)", "growth inhibition": "-9.3%"}
{"smiles": "Cc1ccc(/C=C/C(=O)c2c([O-])on[n+]2-c2ccccc2)cc1", "growth inhibition": "14.9%"}
{"smiles": "COC(=O)c1cc(C)c(C)c2c1NC(=O)CNC2=O", "growth inhibition": "19.8%"}
{"smiles": "CCOC(=O)C1C(NNC(N)=O)CN(C(=O)OCC)C1C(=O)OCC", "note": "(stereo not given)", "growth inhibition": "0.4%"}
{"smiles": "CCOC(=O)/C=C(/C)C#N", "growth inhibition": "7.4%"}
{"smiles": "N#Cc1ccccc1C#N", "growth inhibition": "-13.9%"}
{"smiles": "C[N+](C)(C)c1ccc(C(N)C(=O)O)cc1", "note": "(stereo not given)", "growth inhibition": "-30.1%"}
{"smiles": "O=C(O)CCC(=O)Nc1cccc(C(F)(F)F)c1", "growth inhibition": "-0.55%"}
{"smiles": "C=C(C(N)=O)c1ccc([N+](=O)[O-])o1", "growth inhibition": "30%"}
{"smiles": "CCCCN(CCCC)c1ccc(S(=O)(=O)c2ccc(N(CCCC)CCCC)cc2)cc1", "growth inhibition": "30.4%"}
{"smiles": "Oc1ccccc1C=Nc1ccc(N2CCOCC2)cc1", "growth inhibition": "-4.2%"}
{"smiles": "COC(=O)C[C@H](C)[C@H](C)CC(=O)O", "growth inhibition": "-7.3%"}
{"smiles": "CC1CN(C(=O)/C=C/C(=O)OC2CCCCC2)C(C)CN1C(=O)/C=C/C(=O)OC1CCCCC1", "note": "(stereo not given)", "growth inhibition": "1.7%"}
{"smiles": "COC(=O)c1csnn1", "growth inhibition": "8.5%"}
{"smiles": "Cc1cccc(CC(N)C(=O)O)c1", "note": "(stereo not given)", "growth inhibition": "-3.3%"}
{"smiles": "NC(=O)c1ccc(S(=O)(=NS(=O)(=O)c2ccccc2)c2ccc(C(N)=O)cc2)cc1", "growth inhibition": "-62.8%"}
{"smiles": "COC(=O)c1nc2n[nH]c(N)c2c2c1CCCCCCCCCC2", "growth inhibition": "-13.6%"}
{"smiles": "CC(CCC(=O)O)C1CCC2C3CCC4CCCCC4(C)C3CCC12C", "note": "(stereo not given)", "growth inhibition": "17.3%"}
{"smiles": "NCCN(CCN)/[N+]([O-])=N/O", "growth inhibition": "-1%"}
{"smiles": "O=C([O-])[C+](C=Cc1cccc2ccccc12)C(=O)O", "growth inhibition": "5.35%"}
{"smiles": "COc1ccc(-c2cc(=O)c3c([nH]2)CCCC3)cc1", "growth inhibition": "-16.8%"}
{"smiles": "CCOC(=O)C(C)c1nc2cc(N3CCOCC3)c(F)cc2[nH]c1=O", "note": "(stereo not given)", "growth inhibition": "28.6%"}
{"smiles": "Cc1nc2ccc(-c3ccccc3)cc2nc1C", "growth inhibition": "4.45%"}
{"smiles": "CN(C)P(=O)(Nc1ccc(Cl)cc1)Nc1ccc(Cl)cc1", "growth inhibition": "3.9%"}
{"smiles": "c1ccc(CCCCc2ccc(CCCCc3ccccc3)cc2)cc1", "growth inhibition": "-6.35%"}
{"smiles": "CCN1CCCC(C#N)(c2ccccc2)CC1", "note": "(stereo not given)", "growth inhibition": "8.9%"}
{"smiles": "Cc1c(C)c2cc3c(=O)c(CCl)coc3c(C)c2oc1=O", "growth inhibition": "15.6%"}
{"smiles": "C/C(CC(C)C)=N\\NC(=O)Nc1ccccc1Cl", "growth inhibition": "-3.85%"}
{"smiles": "CC(=O)OC1CC2C(C)(CCC3C2(C)CCC2(C)C4CC(C)(C)CCC4(C)CCC32C)C1C", "note": "(stereo not given)", "growth inhibition": "2.75%"}
{"smiles": "O=c1nc(NC(c2ccccc2)(c2ccccc2)c2ccccc2)ccn1CCCl", "growth inhibition": "-23.9%"}
{"smiles": "Nc1nc(C2CCCC2)c(Br)c(=O)[nH]1", "growth inhibition": "2.45%"}
{"smiles": "CC(=O)Nc1cc(=O)[nH]c2c1CCC2", "growth inhibition": "-16.4%"}
{"smiles": "CCOC(O)C(F)(F)C(F)(F)C(F)(F)F", "note": "(stereo not given)", "growth inhibition": "20.9%"}
{"smiles": "COC1/C=C/OC2(C)Oc3c(C)c(O)c4c(c3C2=O)C(N)=C(Nc2ccccc2)C(=NC(=O)C(C)=CC=CC(C)C(O)C(C)C(O)C(C)C(OC(C)=O)C1C)C4=O", "note": "(stereo not given)", "growth inhibition": "46.5%"}
{"smiles": "O=C(O)c1c(Br)c(Br)c(Br)c(Br)c1C(=O)Nc1cccc2c(O)cccc12", "growth inhibition": "14.4%"}
{"smiles": "COc1cc(NS(=O)(=O)c2ccccc2)ccc1C", "growth inhibition": "12.3%"}
{"smiles": "O=[N+]([O-])c1ccc2nc[nH]c2c1", "growth inhibition": "25.5%"}
{"smiles": "CC[N+](C)(CC)CCNc1cc2c(c3c(=O)c4ccccc4sc13)CCCC2", "growth inhibition": "99.2% (active)"}
{"smiles": "COC1=CC(=O)C(C)=CC1=O", "growth inhibition": "7.35%"}
{"smiles": "CC1CC(=O)CCC2(C)C(OC(C)(C)C)CCC12", "note": "(stereo not given)", "growth inhibition": "9.15%"}
